Source: PubChem BioAssay (NCATS)
Inconclusive results are not listed. The source made the active and inactive calls. The call rests on the fitted dose curve; in most records, active means well fitted curve in the direction sought with a large enough effect; inconclusive means small, poorly fitted or top-dose-only effect, or another doubt; inactive means no such curve, though single readings can be large; an effect the other way counts as inactive or inconclusive.

How the values were obtained:
HaCat = test: Cytotoxic Profiling of Annotated Libraries Using Quantitative High-Throughput Screening (AID 1296008); conditions: Five cell lines viability, CellTiter-Glo ATP luminescence, 48-72 h; max response: hits give low values; further: nearly all actives have a fitted effect of over 60% in size
Outline: (§1)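 Cytotoxicity was measured as CellTiter-Glo ATP luminescence, read after 10 min at room temperature. Compound treatment of the cells lasted 48 or 72 hr at 37 degrees Celsius in a qHTS format.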

KB-3-1 = test: as above; conditions: Five cell lines viability, CellTiter-Glo ATP luminescence, 48-72 h; max response: hits give low values
Outline: as §1

NIH3T3 [1] = test: as above; conditions: Five cell lines viability, CellTiter-Glo ATP luminescence, 48-72 h; max response: hits give low values
Outline: as §1

MCC-13 = test: qHTS assay to identify novel small-molecules to repurpose for Merkel cell carcinoma treatment (AID 1296009); conditions: MCC and control cell lines, CellTiter-Glo viability, 72 h; series mostly up to 46 µM; further: nearly all actives have a fitted effect of over 60% in size
Outline: (§2)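 After compound transfer in DMSO, plates were kept 72 hr at 37 degree celsius. Luminescent ATP signal from CellTiter-Glo served as viability measure, normalized against DMSO and no-cell controls.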

MCC-26 = test: as above; conditions: MCC and control cell lines, CellTiter-Glo viability, 72 h; series mostly up to 46 µM
Outline: as §2

MKL-1 = test: as above; conditions: MCC and control cell lines, CellTiter-Glo viability, 72 h; series mostly up to 46 µM
Outline: as §2

MKL-2 = test: as above; conditions: MCC and control cell lines, CellTiter-Glo viability, 72 h; series mostly up to 46 µM
Outline: as §2

NIH3T3 [2] = test: as above; conditions: MCC and control cell lines, CellTiter-Glo viability, 72 h; at 44.8 µM (top of the series) unless noted
Outline: as §2

UISO = test: as above; conditions: MCC and control cell lines, CellTiter-Glo viability, 72 h; series mostly up to 46 µM
Outline: as §2

WaGa = test: as above; conditions: MCC and control cell lines, CellTiter-Glo viability, 72 h; series mostly up to 46 µM
Outline: as §2

C33A = test: Primary qHTS to identify gynecologic anti-cancer compounds using libraries of approved drugs and bioactive compounds (AID 1345084); conditions: Gynecologic cancer cell panel viability, ATPlite luminescence, 48 h; series mostly up to 57.5 µM; further: nearly all actives have a fitted effect of over 55% in size
Outline: (§3)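 ATP-based viability (ATPlite), 1,000 cells/well, 16 h pre-incubation, 48 h compound at 37 C, 5% CO2, 15 min RT before read.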

CAOV3 = test: as above; conditions: Gynecologic cancer cell panel viability, ATPlite luminescence, 48 h; series mostly up to 57.5 µM
Outline: as §3

CASKI = test: as above; conditions: Gynecologic cancer cell panel viability, ATPlite luminescence, 48 h; series mostly up to 57.5 µM
Outline: as §3

Es-2 = test: as above; conditions: Gynecologic cancer cell panel viability, ATPlite luminescence, 48 h; series mostly up to 57.5 µM
Outline: as §3

HeLa = test: as above; conditions: Gynecologic cancer cell panel viability, ATPlite luminescence, 48 h; series mostly up to 57.5 µM
Outline: as §3

Hek293T = test: as above; conditions: Gynecologic cancer cell panel viability, ATPlite luminescence, 48 h, control line for the selectivity index; series mostly up to 57.5 µM
Outline: as §3

JEG-3 = test: as above; conditions: Gynecologic cancer cell panel viability, ATPlite luminescence, 48 h; series mostly up to 57.5 µM
Outline: as §3

OV90 = test: as above; conditions: Gynecologic cancer cell panel viability, ATPlite luminescence, 48 h; series mostly up to 57.5 µM
Outline: as §3
On the % scale 0 is the no-effect control and ±100 the full control effect.

CCOC(=O)c1ccc(NC(=O)CN2CCCCC2)cc1
inactive: max response (HaCat) 4.59% | outcome (KB-3-1) | outcome (NIH3T3 [1]) | Potency (MCC-13) | Potency (MCC-26) | Potency (MKL-1) | Potency (MKL-2) | outcome (NIH3T3 [2]) | Potency (UISO) | Potency (WaGa) | Potency (C33A) | Potency (CAOV3) | Potency (CASKI) | Potency (Es-2) | Potency (HeLa) | Potency (Hek293T) | Potency (JEG-3) | Potency (OV90)

CC(=O)OCC(=O)[C@@]1(O)CCC2C3CCC4=CC(=O)CC[C@]4(C)C3[C@@H](O)C[C@@]21C (some centres not stated)
inactive: max response (HaCat) 3.13% | max response (KB-3-1) 0.5% | max response (NIH3T3 [1]) 0.645% | Potency (MCC-13) | Potency (MCC-26) | Potency (MKL-1) | Potency (MKL-2) | Potency (UISO) | Potency (WaGa) | Potency (C33A) | Potency (CASKI) | Potency (Es-2) | Potency (HeLa) | Potency (Hek293T) | Potency (JEG-3) | Potency (OV90)

O=C(O)c1ccccc1S
inactive: max response (HaCat) 1.95% | max response (KB-3-1) -5.69% | max response (NIH3T3 [1]) 1.26% | Potency (MCC-13) | Potency (MCC-26) | Potency (MKL-1) | Potency (MKL-2) | Potency (UISO) | Potency (WaGa) | Potency (C33A) | Potency (CAOV3) | Potency (CASKI) | Potency (Es-2) | Potency (HeLa) | Potency (Hek293T) | Potency (JEG-3) | Potency (OV90)

CCOC(=O)OCC/C(SC(=O)OCC)=C(\C)N(C=O)Cc1cnc(C)nc1N
inactive: max response (HaCat) -10.8% | max response (KB-3-1) -13.2% | outcome (NIH3T3 [1]) | Potency (MCC-13) | Potency (MCC-26) | Potency (MKL-1) | Potency (MKL-2) | outcome (NIH3T3 [2]) | Potency (UISO) | Potency (WaGa) | Potency (C33A) | Potency (CAOV3) | Potency (CASKI) | Potency (Es-2) | Potency (HeLa) | Potency (Hek293T) | Potency (JEG-3) | Potency (OV90)

C[C@H]1NCc2cc(-c3ccc4c(=O)c(C(=O)O)cn(C5CC5)c4c3OC(F)F)ccc21
inactive: max response (HaCat) -3.8% | max response (KB-3-1) -9.83% | max response (NIH3T3 [1]) 3.52% | Potency (MCC-13) | Potency (MCC-26) | Potency (MKL-1) | Potency (MKL-2) | Potency (UISO) | Potency (WaGa) | Potency (C33A) | Potency (CAOV3) | Potency (CASKI) | Potency (Es-2) | Potency (HeLa) | Potency (Hek293T) | Potency (JEG-3) | Potency (OV90)

CC1CC(=O)NN=C1c1ccc(NCC(C)(C)NCC(O)COc2cc(Cl)ccc2C#N)cc1 (configuration not stated)
inactive: max response (HaCat) -12.2% | max response (KB-3-1) -1.42% | max response (NIH3T3 [1]) -20.4% | Potency (MCC-13) | Potency (MCC-26) | Potency (MKL-1) | Potency (MKL-2) | Potency (UISO) | Potency (WaGa) | Potency (CAOV3) | Potency (CASKI) | Potency (Es-2) | Potency (HeLa) | Potency (Hek293T) | Potency (JEG-3) | Potency (OV90)

NCC(=O)O
inactive: max response (HaCat) -52.5% | max response (KB-3-1) -10.5% | max response (NIH3T3 [1]) -6.02% | Potency (MCC-13) | Potency (MCC-26) | Potency (MKL-1) | Potency (MKL-2) | Potency (UISO) | Potency (WaGa) | Potency (C33A) | Potency (CAOV3) | Potency (CASKI) | Potency (Es-2) | Potency (HeLa) | Potency (Hek293T) | Potency (JEG-3) | Potency (OV90)

CC1(C)S[C@@H]2[C@H](NC(=O)C(c3ccccc3)S(=O)(=O)O)C(=O)N2[C@H]1C(=O)O (some centres not stated)
inactive: max response (HaCat) -6.19% | max response (KB-3-1) -0.526% | max response (NIH3T3 [1]) 2.04% | Potency (MCC-13) | Potency (MCC-26) | Potency (MKL-1) | Potency (MKL-2) | Potency (UISO) | Potency (WaGa) | Potency (C33A) | Potency (CAOV3) | Potency (CASKI) | Potency (Es-2) | Potency (HeLa) | Potency (Hek293T) | Potency (JEG-3) | Potency (OV90)

CCc1cc(S(=O)(=O)O)c2cc(C(C)C)cccc1-2
inactive: max response (HaCat) 0.42% | max response (KB-3-1) 7.96% | max response (NIH3T3 [1]) 1.41% | Potency (MCC-13) | Potency (MCC-26) | Potency (MKL-1) | Potency (MKL-2) | Potency (UISO) | Potency (WaGa) | Potency (C33A) | Potency (CAOV3) | Potency (CASKI) | Potency (Es-2) | Potency (HeLa) | Potency (Hek293T) | Potency (JEG-3) | Potency (OV90)

COc1ccccc1OCC1CNC(=O)O1 (configuration not stated)
inactive: max response (HaCat) -20.6% | max response (KB-3-1) -0.906% | outcome (NIH3T3 [1]) | Potency (MCC-13) | Potency (MCC-26) | Potency (MKL-1) | Potency (MKL-2) | outcome (NIH3T3 [2]) | Potency (UISO) | Potency (WaGa) | Potency (C33A) | Potency (CAOV3) | Potency (CASKI) | Potency (Es-2) | Potency (HeLa) | Potency (Hek293T) | Potency (JEG-3) | Potency (OV90)

CCN1CCN(c2cc(-c3ccc(F)cc3)c3c(n2)CCCCCC3)CC1
inactive: max response (HaCat) 0.965% | max response (KB-3-1) -12.5% | outcome (NIH3T3 [1]) | Potency (MCC-13) | Potency (MCC-26) | Potency (MKL-1) | Potency (MKL-2) | outcome (NIH3T3 [2]) inactive [at 17.4 µM] | Potency (UISO) | Potency (WaGa) | Potency (C33A) | Potency (CAOV3) | Potency (CASKI) | Potency (Es-2) | Potency (HeLa) | Potency (Hek293T) | Potency (JEG-3) | Potency (OV90)

CO/N=C(/C(=O)N[C@@H]1C(=O)N2C(C(=O)O)=C(Cn3nnc(C)n3)CS[C@H]12)c1csc(N)n1
inactive: max response (HaCat) -1.44% | outcome (KB-3-1) | max response (NIH3T3 [1]) 2.67% | Potency (MCC-13) | Potency (MCC-26) | Potency (MKL-1) | Potency (MKL-2) | Potency (UISO) | Potency (WaGa) | Potency (C33A) | Potency (CAOV3) | Potency (CASKI) | Potency (Es-2) | Potency (HeLa) | Potency (Hek293T) | Potency (JEG-3) | Potency (OV90)

Brc1ccccc1-c1ccccc1
inactive: max response (HaCat) -6.21% | max response (KB-3-1) -3.53% | max response (NIH3T3 [1]) -3.48% | Potency (MCC-13) | Potency (MCC-26) | Potency (MKL-1) | Potency (MKL-2) | Potency (UISO) | Potency (WaGa) | Potency (C33A) | Potency (CASKI) | Potency (Es-2) | Potency (HeLa) | Potency (Hek293T) | Potency (JEG-3) | Potency (OV90)
